Experimental data reported in the supplement of paper PMC6555819.

Assays:
Assay in all cases: PBM binding z-score (relative to random genomic background probes); higher = stronger binding; sequences stand for … in GC…GCGATTGACAGCGTAGAATGAAGG
[1] = tested on: FXR:RXRa (NR concentration 270 nM, RXRa partner concentration 90 nM)
In short: (§1)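 On custom Agilent 4×180K arrays, double-stranded probes with 34-nt variable regions carried direct-repeat seeds, single-nucleotide variants, half-site ablations or random human genomic background. Ligand-free nuclear receptor dimers were applied for 1 h, and binding was read with antibodies against each partner (one per run). Binding z-scores come from regression-normalized fluorescence, with the random background probes as reference.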

[2] = tested on: LXRa:RXRa (NR concentration 270 nM, RXRa partner concentration 90 nM)
In short: as §1

[3] = tested on: LXRa homodimer (NR concentration 270 nM)
In short: as §1

[4] = tested on: LXRb:RXRa (NR concentration 270 nM, RXRa partner concentration 90 nM)
In short: as §1

[5] = tested on: LXRb homodimer (NR concentration 270 nM)
In short: as §1

[6] = tested on: PPARa:RXRa (NR concentration 270 nM, RXRa partner concentration 90 nM)
In short: as §1

[7] = tested on: PPARg:RXRa (NR concentration 180 nM, RXRa partner concentration 90 nM)
In short: as §1

[8] = tested on: PPARg:RXRa 270nM:90nM, anti-RXR (NR concentration 270 nM, RXRa partner concentration 90 nM)
In short: as §1

[9] = tested on: PPARg:RXRa 30nM:10nM, anti-RXR (NR concentration 30 nM, RXRa partner concentration 10 nM)
In short: as §1

[10] = tested on: PPARg:RXRa 90nM:30nM, anti-RXR (NR concentration 90 nM, RXRa partner concentration 30 nM)
In short: as §1

Row | Sequence | PBM binding z-score [1] | PBM binding z-score [2] | PBM binding z-score [3] | PBM binding z-score [4] | PBM binding z-score [5] | PBM binding z-score [6] | PBM binding z-score [7] | PBM binding z-score [8] | PBM binding z-score [9] | PBM binding z-score [10]
1 | CCTCGGAGGACAACAGGAGGTCAGATCTGCCAGA | 1.11 | 2.26 | 2.76 | 1.83 | -0.568 | 1.91 | 0.67 | 0.241 | -0.484 | -0.22
2 | ACTCGGAGTACAAAGGTCAGAGCTACGCCAGTGA | 4.23 | 4.12 | 1.57 | 3.56 | 0.437 | 5.17 | 8.46 | 7.54 | 7.42 | 8.33
3 | CAAACTAGGTCACCAAAGGTCAAAGTCGAATGAC | 7.53 | 8.61 | 8.25 | 7.82 | 3.21 | 6.74 | 10.1 | 8.27 | 6.41 | 8.55
4 | ACTATTAGTTGAGACGAGGTCAACCGATAGGTTG | 3.42 | 3.7 | 2.01 | 3.53 | 0.73 | 4.15 | 1.97 | 2.35 | 0.821 | 1.85
5 | TTACCAAGGTGAAAGGGCGTTGATGCACGCCTTG | 1.12 | 0.702 | -0.488 | 0.742 | -0.657 | 3.48 | 5.55 | 5.63 | 4.32 | 5.82
6 | CCTAGTCGGTCAGGAGGTCACACACCGGATATGA | 3.96 | 4 | 2.81 | 3.49 | 0.605 | 4.55 | 4.89 | 5.09 | 3.26 | 4.26
7 | TCACCAAGGTGAAGGTCGTTGATCCCTCTGTAGA | 2.28 | 2.24 | -0.136 | 1.8 | -0.731 | 2.71 | 2.23 | 3.66 | 2.84 | 3.37
8 | TCAGACTGGTGAAGGTAACTCAGGTACGCAGTCG | -0.62 | 0.98 | -0.387 | 0.192 | -1.07 | 0.467 | 0.185 | 1.29 | 2.82 | 1.98
9 | TGTCAAAGTTCAAAGGGAACGTAAGTATCCACAC | 7.11 | 6.18 | 3.96 | 4.16 | 1.68 | 5.06 | 8.1 | 7.17 | 5.31 | 7.11
10 | GGAACGAGGGCAAAGTTGATAGCCTCTGTCGACG | 1.19 | 0.817 | -0.461 | 0.459 | -0.828 | 3.93 | 6.54 | 7.37 | 5.66 | 7.65
11 | ATCTCTAGGTAAGACTCATTTCAGTGAAGAACGC | 0.503 | 0.373 | 0.526 | 0.488 | 0.888 | -0.0236 | 0.0953 | 0.265 | 0.363 | 0.295
12 | GCTAGCAGGCCATTTGGGTCAATCAATGACGGGC | 0.192 | 0.264 | -0.476 | 0.271 | -0.737 | 1.4 | 0.636 | 0.364 | -1.07 | -0.156
